Screening results as filed in PubChem BioAssay.
PI5P4K alpha inh: qHTS for Inhibitors of phosphatidylinositol 5-phosphate 4-kinase (PI5P4K); Phosphatidylinositol 5-phosphate 4-kinase type-2 alpha (Homo sapiens), P48426; PI5P4Kalpha enzyme, ADP-Glo luminescence, 60 min; stronger effect = lower value; max response, %; actives 1.2% (n = 330,000); active means max response of -50% or lower; inconclusive means between -30% and -50%; inactive means -30% or higher; further: value at the top dose of about 77 µM
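Single end-point luminescence (ADP-Glo) quantified ADP from PI5P4Kalpha turnover; ATP 5 microM final, 1 h at RT, 0.1% CHAPS and 0.28 mM EGTA in HEPES pH 7.4.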
LDHA block: qHTS assay for inhibitors of human lactate dehydrogenase. L-lactate dehydrogenase A chain (Homo sapiens), P00338. activity change, % (values are at about 110 or 230 µM). AID 1347041, 2019. purified LDHA, NADH/diaphorase-resazurin fluorescence; stronger effect = lower value. actives 0.15% (n = 480,000); in the data active means activity change below about -30%; inconclusive means mostly about -25% to -30%
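Human LDH5 (2 nM) was incubated with 0.06 mM NADH and 0.2 mM pyruvate for 5 min at room temperature in Tris pH 7.4. Remaining NADH was coupled through diaphorase/resazurin, and resorufin fluorescence was read at 0 and 20 min.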
D3 antag: qHTS of D3 Dopamine Receptor Antagonist: qHTS; D(3) dopamine receptor (Homo sapiens), P35462; D3R cells, DiscoveRx beta-arrestin luminescence, antagonist mode; stronger effect = lower value; max response, negative = inhibition, %; actives 2.5% (n = 360,000); AID 652054, 2013; in the data active means max response below about -50%; inconclusive means no clear call, values can overlap the other calls
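Cells expressing the human receptor were seeded at 1500 cells/well, incubated overnight at 37 degrees C in 5% CO2, then exposed to library compounds with dopamine controls for 90 minutes at 37 degrees C before luminescent detection.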
PI4K2A block: qHTS for small molecular inhibitors of PI4K2A; activity change, negative = inhibition, % at 76.9 µM; Phosphatidylinositol 4-kinase type 2-alpha (Homo sapiens), Q9BTU6; actives 0.13% (n = 420,000); purified PI4K2A, ADP-Glo luminescence, 1 h; stronger effect = lower value; in the data active means activity change below about -50%; inconclusive means mostly about -30% to -49%
Target sequence (Q9BTU6 whole entry, looked up): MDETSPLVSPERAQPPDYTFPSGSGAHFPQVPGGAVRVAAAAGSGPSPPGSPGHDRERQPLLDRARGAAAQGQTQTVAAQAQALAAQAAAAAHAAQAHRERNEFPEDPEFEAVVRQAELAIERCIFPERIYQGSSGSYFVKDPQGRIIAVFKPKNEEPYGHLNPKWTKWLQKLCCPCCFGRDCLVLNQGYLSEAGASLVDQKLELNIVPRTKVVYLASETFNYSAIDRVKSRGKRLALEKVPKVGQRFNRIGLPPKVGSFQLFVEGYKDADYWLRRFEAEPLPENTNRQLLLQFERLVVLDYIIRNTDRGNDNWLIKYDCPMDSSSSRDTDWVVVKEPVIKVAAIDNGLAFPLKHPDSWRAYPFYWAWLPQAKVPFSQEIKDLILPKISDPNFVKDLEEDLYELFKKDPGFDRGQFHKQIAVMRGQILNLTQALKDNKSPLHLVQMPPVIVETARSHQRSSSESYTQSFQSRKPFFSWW
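PI4K2A activity was measured by ADP-Glo luminescence: enzyme (4 ug/mL stock) and phosphatidylinositol (1.2 mM stock) in Tris pH 7.5/MgCl2/EGTA/Triton X-100 buffer were reacted with ATP (300 microM stock) for one hour at ambient temperature.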
D3 ag: qHTS of D3 Dopamine Receptor Agonist: qHTS | D(3) dopamine receptor (Homo sapiens), P35462 | D3R DiscoveRx beta-arrestin cells, luminescence, 90 min | max activation, % | actives 0.58% (n = 410,000) | AID 652048, 2013; in the data active means max activation above about 30%
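Agonist mode: compounds and dopamine controls were applied to plated cells for 90 min at 37 degrees C after an overnight attachment at 1500 cells/well. Luminescent read-out followed 30 - 60 minutes at room temperature with DiscoveRx detection reagent.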
Numbers stand for hits. Sampled rows, rich in hits. Any-hit rate of the full collection: about 3.3%.

How did COC(=O)c1ccc(COC(=O)C(c2ccccc2)c2ccccc2)o1 do in these assays?
LDHA block: inactive

Results for COc1ccc(C(CNC(=O)COc2ccc(Cl)c(C)c2)N2CCCCC2)cc1 (configuration not stated) ?
PI5P4K alpha inh: inactive; LDHA block: inactive; D3 antag: -95; PI4K2A block: inactive; D3 ag: inactive

Results for CC1(C)CC(NS(=O)(=O)c2ccc(F)cc2)CC(C)(C)N1 ?
PI5P4K alpha inh: inactive; LDHA block: inactive; D3 antag: -58; PI4K2A block: inactive; D3 ag: inactive

How did Cc1csc(=O)n1CC(=O)OCc1nnc(-c2ccc([N+](=O)[O-])cc2)o1 do in these assays?
PI5P4K alpha inh: inactive; LDHA block: inactive; D3 antag: inactive; PI4K2A block: inactive; D3 ag: inactive

Results for O=C(Cn1c(SCC(=O)N2CCc3ccccc32)nc2ccccc21)NC1CCCC1 ?
PI5P4K alpha inh: inactive; LDHA block: inactive; D3 antag: -76.4; PI4K2A block: inactive; D3 ag: inactive

Results for O=[N+]([O-])c1c(Nc2ccccc2)cc(Cl)c2nonc12 ?
LDHA block: inactive

How did COc1cc(OC)cc(-c2c(C#Cc3ccsc3)c3cc(-c4ccc(OC)c(F)c4)ccc3n2C)c1 do in these assays?
PI5P4K alpha inh: inactive; LDHA block: inactive; D3 antag: inactive; PI4K2A block: inactive; D3 ag: 50.0

What do the screens show for `CS(=O)(=O)c1ncc(Cl)c(C(=O)Nc2ccc(OC(F)F)cc2)n1`?
PI5P4K alpha inh: inactive; LDHA block: inactive; D3 antag: -151.6; PI4K2A block: inactive; D3 ag: inactive

Results for O=C(Nc1ccc(O)c(-c2nc3ccccc3o2)c1)c1cccnc1 ?
LDHA block: inactive

How did Clc1ccccc1-c1noc(CSc2nnc(C3CC3)n2-c2ccccc2)n1 do in these assays?
LDHA block: inactive

How did COC(=O)CSc1nc(N2CCOCC2)c2c(c1C#N)CC(C)(C)N(C)C2 do in these assays?
PI5P4K alpha inh: inactive; LDHA block: inactive; D3 antag: -53; PI4K2A block: inactive; D3 ag: inactive

How did CC1=C(C(=O)Nc2ccccc2)C(c2ccc(C(C)C)cc2)N2C(=O)CSC2=N1 (configuration not stated) do in these assays?
LDHA block: inactive; D3 antag: -50.6; PI4K2A block: inactive; D3 ag: inactive

Results for CCOC(=O)[C@H](CCc1ccccc1)N[C@@H](C)C(=O)N1Cc2cc(OC)c(OC)cc2C[C@H]1C(=O)O ?
PI4K2A block: inactive; D3 ag: inactive

How did COc1ccc(-c2coc3c(C)c4oc(=O)c(CC(=O)O)c(C)c4cc23)cc1 do in these assays?
PI5P4K alpha inh: inactive; LDHA block: inactive; D3 antag: inactive; PI4K2A block: inactive; D3 ag: inactive

What do the screens show for `Cc1cc(Oc2ccccc2)nc(SCC(N)=O)n1`?
PI5P4K alpha inh: inactive; LDHA block: inactive; D3 antag: -78; PI4K2A block: inactive; D3 ag: inactive

What do the screens show for `C[C@H]1[C@@H](NC(=O)C(c2ccccc2)c2ccccc2)CC[C@@]23CCCN2C(=O)CCC[C@@H]13`?
PI4K2A block: inactive

What do the screens show for `Nn1cnnc1N/N=C/c1ccc(Cl)c([N+](=O)[O-])c1`?
PI5P4K alpha inh: inactive; LDHA block: inactive; D3 antag: inconclusive; PI4K2A block: -51.8; D3 ag: inactive

How did Cc1[nH]n(-c2ccc([N+](=O)[O-])cc2)c(=O)c1C=NCCc1c[nH]c2ccccc12 do in these assays?
PI5P4K alpha inh: inactive; LDHA block: inactive; D3 antag: inactive; PI4K2A block: inactive; D3 ag: 37.1

How did O=C1S/C(=C\c2ccc(O)c([N+](=O)[O-])c2)C(=O)N1c1ccccc1Cl do in these assays?
PI5P4K alpha inh: inconclusive; LDHA block: inactive; D3 antag: inactive; PI4K2A block: inactive; D3 ag: inactive

How did Cc1ccc(C2(CCN3CCN(C)CC3)CCOC(C)(C)C2)cc1 (configuration not stated) do in these assays?
LDHA block: inactive

What do the screens show for `COc1cc(/C=C2\C(=O)ON=C2c2ccccc2)cc(Cl)c1O`?
PI5P4K alpha inh: -66.8; LDHA block: inconclusive; D3 antag: inactive; PI4K2A block: inactive; D3 ag: inactive
